# The list is not random: actives were taken first. Their share in the collection is about 0.5%.
# ERK EGF block: EGF-driven ERK pathway inhibition | HEK293-V1b, EGF-stimulated phospho-ERK AlphaScreen | Potency, µM (highest dose often 11.5 µM), without a hit: at the top dose activity change, negative = inhibition, usual class: inhibitors | 0.41% of 130,000 active | AID 1454;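 note: potency is the fitted concentration of half-maximal effect; plate controls were stimulated vehicle wells for no effect and unstimulated vehicle basal for full effect; nearly all actives have a fitted effect of over 55% in size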
#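 Stably V1b-transfected HEK293 cells; 30 min compound, then EGF 25 nM final for 5 min at 37C; 10 min lysis; phospho-ERK by AlphaScreen after 5 hr beads at room temperature.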
# CBFb-RUNX1 inh: CBF-beta/RUNX1 interaction disruption; Q01196+Q13951; AlphaScreen CBFb-His/RUNX1-biotin binding, biochemical; Potency, µM (doses to about 59.8 µM), for inactives: at the top dose activity, negative = inhibition, most hits filed as inhibitors; 230,000 tested, under 10 active; note: % of control where 0% means no effect
#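 Proteins preincubated together for 20 min at RT before compound addition; 15 min later, nickel and streptavidin beads were added and left 90 min prior to AlphaScreen measurement.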
# GoLoco inh red: blocks human Gai1 binding to RGS12 GoLoco peptide, red readout; Potency, µM (doses to about 61.6 µM), inactives show at the highest dose activity, negative = inhibition, actives largely listed as inhibitors; P63096; Gai1:RGS12 GoLoco peptide FP, rhodamine, 10 min; 0.44% of 230,000 active; active = well fitted inhibition curve with a large enough effect, not every such curve was filed as active; inactive = no such curve, though single readings can be large or run the other way; note: potency is the fitted concentration of half-maximal effect; % is set by controls: 0 for no effect and ±100 for the full control effect; nearly all actives have a fitted effect of over 30% in size
# cRaf kinase inh: c-Raf inhibition, ERK pathway follow-up. shares compounds with ERK EGF block. c-Raf kinase inhibition, homogeneous biochemical assay. activity change, negative = inhibition, % at 76.9 µM. 70 tested, under 10 active. AID 1728
# MEK1 kinase inh: MEK1 (human) kinase inhibition | shares compounds with ERK EGF block | homogeneous MEK kinase activity assay, ERK pathway | Potency, µM (highest dose often 76.9 µM), for the others: at the highest dose activity change, negative = inhibition, actives largely listed as inhibitors | 70 tested, under 10 active | AID 1732
# The depositor's hits bear a star; ? = inconclusive; . = no result shown; [ ] = another dose, or the depositor's remark. Unless noted, calls come from the whole dose curve; as a rule, active = well fitted curve in the direction sought with a large enough effect; inconclusive = small, poorly fitted or top-dose-only effect, or another doubt; inactive = no such curve, though single readings can be large; an effect the other way counts as inactive or inconclusive.
SMILES,ERK EGF block,CBFb-RUNX1 inh,GoLoco inh red,cRaf kinase inh,MEK1 kinase inh
Nn1cnnc1,.,6%[21.7 µM],14%,.,.
Cn1nc(-c2ccccc2)nc2c(=O)n(C)c(=O)nc1-2,.,.,.,?,0.71µM*
CCN(CC)CCOC(=O)C(O)(c1ccccc1)c1ccccc1,1%[57.5 µM],-9%,16%,.,.
O=C(CCl)c1ccccc1,.,7%[21.7 µM],-65%,.,.
O=[N+]([O-])C(Br)Br,.,4%[21.7 µM],-28%,.,.
O=C1NC(=O)N(CCc2ccc(F)cc2)C(=O)/C1=C\C=C\c1ccccc1,-9%,-8%,69%,.,.
CCn1nc(-c2ccccc2)nc2c(=O)n(C)c(=O)nc1-2,0%,.,-18%,?,0.63µM*
Cc1nc2c(=O)n(C)c(=O)nc-2n(C)n1,22%,10%,-2%,?,?
C=CCO[C@@H](Cn1ccnc1)c1ccc(Cl)cc1Cl,-4%[25.7 µM],-4%[21.7 µM],9%[21.6 µM],.,.

# Compound activity (PubChem BioAssay)
